Test results taken from PubChem BioAssay AID1006 (Sanford-Burnham Center for Chemical Genomics, 2008).
Among all 200,000 compounds or so, about 3,000 (1.5%) were called active.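 Rule for the calls: active = inhibition above about 50% when tested at 10 µM (limit read from the data); inactive = the rest.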 The sample as a whole holds a higher share of actives than the screen did.

biological target: Luciferin 4-monooxygenase (Photinus pyralis) (UniProt P08659); experiment: firefly luciferase enzyme inhibitors, primary screen, artefact control for luciferase-based inhibitor screens, biochemical, luminescence, ATPLite (AID 1006); conditions: 10 min, at 10 µM, active compounds read high
Sequence (P08659 whole entry, looked up): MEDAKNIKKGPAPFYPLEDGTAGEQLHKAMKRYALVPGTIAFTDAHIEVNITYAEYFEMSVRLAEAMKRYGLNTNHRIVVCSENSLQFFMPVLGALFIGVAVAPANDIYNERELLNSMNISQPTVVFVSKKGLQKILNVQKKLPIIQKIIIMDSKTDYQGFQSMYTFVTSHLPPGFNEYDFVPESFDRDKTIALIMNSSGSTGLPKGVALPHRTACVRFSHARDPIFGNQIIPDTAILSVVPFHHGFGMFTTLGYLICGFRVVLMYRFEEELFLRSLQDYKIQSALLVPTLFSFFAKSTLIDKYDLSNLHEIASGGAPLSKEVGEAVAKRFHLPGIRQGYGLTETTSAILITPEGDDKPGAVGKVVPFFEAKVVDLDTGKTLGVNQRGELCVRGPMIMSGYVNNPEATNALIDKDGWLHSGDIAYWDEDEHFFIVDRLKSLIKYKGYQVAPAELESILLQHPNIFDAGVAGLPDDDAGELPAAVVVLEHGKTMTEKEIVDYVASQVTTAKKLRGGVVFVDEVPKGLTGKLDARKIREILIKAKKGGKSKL

Compound | inhibition
CN1CCN(c2cc(N3CCNCC3)ccc2[N+](=O)[O-])CC1 | 5.2% (inactive)
Cc1nn(Cc2ccccc2Cl)c(Cl)c1C(=O)OC(C(=O)NC(N)=O)C(C)C (stereo not given) | -7% (inactive)
Cc1nc2ccc(N3CCN(C)CC3)cc2nc1C | 15.6% (inactive)
Cc1ccnc(-n2c(C)cc(/C=C3\C(=O)NC(=S)N(C)C3=O)c2C)c1 | 5.2% (inactive)
COc1cccc(-c2nc3ccc(N4CCN(C)CC4)cc3[nH]2)c1 | 95.8% (active)
